# Measurements published in ChEMBL document CHEMBL4513216, “Probing the Open Global Health Chemical Diversity Library for Multistage-Active Starting Points for Next-Generation Antimalarials” (ACS Infect Dis, 2020).
# The whole screen tested about 69,000 compounds, of which about 8,600 (12%) showed an effect of 50% or more. The full list was thinned out, with strong results kept by preference.
# Test system: Plasmodium berghei
# Assay: Screen against P. berghei liver stage (PbLuc), transformed with Luciferase, at 10uM
# Type: functional, HepG2
# Settings: tested at 10 uM
row,SMILES,INHIBITION [%]
1,O=C(CSCC1CC1)N1CCCN(Cc2ccc(F)cc2)CC1,23.9
2,O=C(C1CC1)N1CC[C@@H]2[C@H](CC1)N(Cc1cccnc1)CCS2(=O)=O,-49.8
3,CC(=O)N1CCCN(C(=O)NCCNc2ccccn2)CC1,16.533
4,O=c1[nH][nH]cc1-c1ccnc(NCCN2CCCC2)n1,25.3
5,CCn1cnc(NC(=O)N2CCC(c3ccc(F)cc3)C2)n1 (stereo not drawn),31.6
6,COc1ccccc1CN1CC[C@]2(C[C@@H](OCC(=O)N(C)C)CO2)C1,24.9
7,Cc1ccc(CN2CCOC3(CCN(C(=O)C4CCOC4)CC3)C2)cc1 (stereo not drawn),39.3
8,COCCN1CCC(NC(=O)Cn2cc(C)c3ccccc32)CC1,17.4
9,O=C(O)c1ccccc1C1CCN(Cc2ccc(-c3cc[nH]n3)o2)C1 (stereo not drawn),9.16
10,COc1ccc(OCC2CCCN(c3nc(CO)cs3)C2)cc1 (stereo not drawn),-3.43
11,CN(C)CCn1c2c(ccc1=O)CCN(Cc1ccncc1)CC2,-7.24
12,N#Cc1cccc(OCCN2CCCC2C(=O)NC2CC2)c1 (stereo not drawn),-3.21
13,Cc1nonc1CN1CC[C@@](O)(C2CCOCC2)[C@H](C)C1,47.7
14,O=C(c1ccccc1F)N1CCCn2c(CN3CCCCC3)nnc2C1,18.3
15,Nc1nccnc1C1CN(C(=O)c2ccc3c(c2)OCO3)CCO1 (stereo not drawn),11.1
16,c1ccc2sc(N3CCCC4(CCOC4)C3)nc2c1 (stereo not drawn),-50.5
17,CCC(CN1CCCC1)NC(=O)C1(c2cccc(F)c2)CC1 (stereo not drawn),53.65
18,CN(C)c1ccc(CNC2=NCCCN2)cc1,75.8
19,CN(C)c1nc2c(c(N3CCC4(CCCNC4=O)C3)n1)CCCC2 (stereo not drawn),42.2
20,CC(C)Cn1ncc(C(=O)O)c1C1CC1,14.3
21,O=C(NCC1CC1)C1CN(c2ncccn2)Cc2ccnn2C1 (stereo not drawn),31.2
22,O=C(C1CCCCC1)N1CCCC([C@@H]2C[C@H](C(F)F)n3ncnc3N2)C1 (stereo partly drawn),25.26

row,SMILES,INHIBITION [%]
1,CC(C)CN1CCC(NC(=O)c2ccc(F)cc2F)CC1,31.1
2,CCOC(=O)c1cnn(-c2cc(C)ccn2)c1N,-104
3,CC(C)(N)C(=O)N1CCC(c2nccnc2Oc2ccccc2F)CC1,63.4
4,COCCNC(=O)CN1CCCC1c1c(C)nn(C)c1Cl (stereo not drawn),36.1
5,CN(C)CCN1C(=O)CC[C@@H]2[C@H]1CCN2Cc1cccc(C#N)c1,49.7
6,CCS(=O)(=O)N1CCC[C@]2(C(=O)N(C)C)CN(c3ccccn3)C[C@@H]2C1,4.92
7,CCCC(=O)Nc1cccc([C@H]2C[C@@H](NC(C)=O)CCO2)c1,33.85
8,CCCN1CCCN(C(=O)C(CC)N2CCCC2=O)CC1 (stereo not drawn),-3.99
9,CCOc1ccccc1CCC(=O)Nc1c(C)nn(C)c1C,22.6
10,CC(=O)NCc1nnc2n1CCN(c1ncnc3c1CCC3)CC2,56.1
11,C=C(C)CN(CC)C(=O)c1cc(F)ccc1N1CCN(C)CC1,19.8
12,CNC(=O)NC(=O)CCSc1ccccc1Cl,41.8
13,CN1CCN(C2CCN(Cc3noc(C(C)(C)C)n3)CC2)C1=O,-21.5
14,Cc1ncc(CNCC2CCC(C(N)=O)CC2)n1-c1ccccc1 (stereo not drawn),30.8
15,CC(CN1CCCC1=O)NC(=O)Nc1cccnc1-n1cccn1 (stereo not drawn),4.66
16,CCN(CC)C1CCN(C(=O)c2cc(-n3cccn3)ccc2Cl)CC1,14.6
17,Cc1cnn(CC2CN(Cc3nc(C)c4ccccc4n3)CCO2)c1 (stereo not drawn),35.3
18,Cc1cc(CN2CCC(CNS(=O)(=O)c3ccccc3Cl)CC2)c(C)o1,30.7
19,CN(C)C(=O)COC[C@H]1CC[C@@H]2[C@@H](CCN2Cc2ccco2)O1,-11.6
20,COc1ccc2c(c1)NC(=O)C2OC(=O)CC(C)(C)C (stereo not drawn),44
21,O=C(CN1C=Nc2ccccc2S1(=O)=O)NCC1CC1,29.2
22,CCCSCC(=O)N1CCCC(c2nccn2Cc2ccncc2)C1 (stereo not drawn),25

row,SMILES,INHIBITION [%]
1,COc1ccc(NC(=O)N2CCC(c3nnc[nH]3)CC2)cc1C,37.6
2,Cc1ccccc1CNC(=O)N1C[C@@H]2C[C@H](C(=O)N(C)C)[C@H](C1)O2,5.63
3,c1cnc(N2CCCC3(COCCN(CC4CC4)C3)C2)nc1 (stereo not drawn),-6.23
4,CSc1sc(NC(=O)Cc2c(C)nc(C)[nH]c2=O)nc1C,71.4
5,O=c1c(NCc2ccncc2)c(NCC(O)CN2CCOCC2)c1=O (stereo not drawn),50.8
6,O=C1CC[C@H]2[C@H](CCN2C(=O)c2ccc[nH]2)N1CCN1CCOCC1,-14.4
7,CC(CCc1ccccc1)N1CCC(C(=O)Nc2ccccn2)CC1 (stereo not drawn),-6.46
8,Cc1ccc(C(=O)N2Cc3c(CN4CCCCC4)nn(C)c3C2)cc1C,65.4
9,Cc1cccc(CN(C(=O)CS(C)(=O)=O)C(C)C)c1,-12.9
10,CC(C)NC(=O)C1CCC2(CCN(Cc3cnn(C)c3)CC2)C1 (stereo not drawn),-13.7
11,COC(=O)CCc1c(C)nc2cc(O)nn2c1C,53.5
12,CC(C)=CCC1(CO)CCCN(S(=O)(=O)N2CCCC2)C1 (stereo not drawn),91.2
13,CC(C)CN1CCc2[nH]cnc2C12CCN(C(=O)c1cnn(C)c1)CC2,51.8
14,CC(C)CCC(=O)N1CCCC2(CCN(Cc3ccccc3C#N)C2)C1 (stereo not drawn),1.71
15,Cc1cnn(CC2CCCN2Cc2nnc(-c3ccccc3)o2)c1 (stereo not drawn),40.9
16,CC(C)CN1CC(C(=O)NCCNc2ncccn2)CC1=O (stereo not drawn),21.6
17,OC1(CN2CCCCC2)CCN(c2ccc(C(F)(F)F)cn2)C1 (stereo not drawn),59.4
18,Cc1cc(C)cc(CN2C[C@@H]3OCCN(CC(=O)N(C)C)[C@@H]3C2)c1,66.6
19,O=C([C@H]1CC[C@@H]2[C@@H](CCN2Cc2ccsc2)O1)N1CCOCC1,-45.5
20,Cc1nc(C2(O)CCCNCC2)sc1CCOc1ccccc1Cl (stereo not drawn),55.6
21,O=C(C[C@@H]1COC[C@H]2CN(Cc3ccccn3)C[C@@H]12)N1CCOCC1,33
22,Cc1nc(N2CCN(C(=O)c3cccnc3)CC2)cc(-n2cccc2)n1,32.4

row,SMILES,INHIBITION [%]
1,CCn1nc(C)c2c1cnn2CCNS(=O)(=O)c1ccccc1,-22.2
2,CC(C)(C)c1ccc(C2(C(=O)NCCCS(C)(=O)=O)CC2)cc1,43.5
3,O=C(CCc1nc(-c2ccsc2)no1)NCC1CCN(C2CC2)C1 (stereo not drawn),69
4,O=C(NCCN1CCC(c2cccs2)CC1)Nc1cccs1,9.54
5,Cc1nc(C)n(CC2CCCN(CCC(=O)N3CCOCC3)C2)n1 (stereo not drawn),-2.19
6,O=C(C[S+]([O-])Cc1c(F)cccc1Cl)N1CCc2sccc2C1 (stereo not drawn),-10.9
7,Cc1nn(C)c(N(C)C)c1CNCc1cccc(Cn2cncn2)c1,-17.6
8,CS(=O)(=O)N1CCN(c2cnnc(N3CCCC3)c2)CC1,-11.4
9,CNC(=O)c1cn2cc(-c3ccccc3Cl)n(CC3CC3)c(=O)c2n1,33.3
10,COCC(=O)N1CCCC(Cc2cnc(-c3c(C)n[nH]c3C)cn2)C1 (stereo not drawn),-29.8
11,COc1ccnc(N2CCC(=O)N(CC3CC3)C(C(C)C)C2)n1 (stereo not drawn),50.3
12,COCCN1C(=O)CCC12CCC(NCc1cccnc1OC)CC2 (stereo not drawn),34.6
13,c1cnc(N2CCC(OCCN3CCCCC3)C2)nc1 (stereo not drawn),40.6
14,Cc1cc(C(=O)N2C[C@H](c3ccccc3)[C@@H](N)C2)c2ccc(F)cc2n1,13
15,CN(CCC(O)c1ccccc1)Cc1nc(-c2ccccc2)no1 (stereo not drawn),62.9
16,Cc1ccc2c(c1)C(=O)NCC1(CCN(C(=O)c3csc(C)c3)CC1)O2,-28.6
17,O=C(CCc1c(F)cccc1F)NS(=O)(=O)c1ccc2c(c1)OCCO2,0.914
18,CCOC(=O)CCC(=O)NC(C)c1ccc(NC(=O)CC)cc1 (stereo not drawn),37.1
19,COc1cccc(C2CCCN2C(=O)c2cc3c(nc2OC)CCC3)c1 (stereo not drawn),-10.8
20,Cc1nc(N)c2ccc(C3CCCCN3)nc2n1 (stereo not drawn),29.35
21,Cn1nccc1-c1cc(C2CCN(S(C)(=O)=O)CC2)ccn1,42.4
22,CCn1cc(CN2CCCN(C(=O)CCc3ccncc3)CC2)cn1,31

row,SMILES,INHIBITION [%]
1,Cc1nc(C)n(CC(=O)N2CCc3ncc(Cl)cc3C2)n1,8.72
2,CN1C(=O)C2(CCN(CCO)C2)c2ccccc21 (stereo not drawn),34.7
3,Cc1nn2cc(CCNC(=O)c3cc(C(C)C)no3)nc2s1,-97.2
4,O=C(c1cccc(C2CCNC2)c1)N1CCC(N2CCC(O)CC2)CC1 (stereo not drawn),35.1
5,O=C(CCc1ccsc1)N1CCCCC1Cn1cccn1 (stereo not drawn),-23.9
6,COc1ccccc1N1CC(NC(=O)c2cc(C(C)C)nn2C)CC1=O (stereo not drawn),69.4
7,O=C(NC[C@H]1OC[C@@H](NC2CCC(F)(F)CC2)[C@@H]1O)Nc1ccccc1,25.3
8,COCCCC1(CO)CCCN(Cc2nccs2)C1 (stereo not drawn),75.2
9,CNC(=O)CNCc1c[nH]nc1-c1cc2ccccc2o1,1.51
10,COCc1noc(-c2cc(Cl)c3c(c2)OCO3)n1,-26.1
11,Cc1ncc(C(=O)N2CCOC(C(=O)N3CCCCC3)C2)c(C)n1 (stereo not drawn),-5.6
12,FC(F)(F)CCc1ccnc(NC2CCC(n3cnnc3)CC2)n1 (stereo not drawn),32.3
13,CCCc1ccc(S(=O)(=O)Nc2ccc(=O)n(C)c2)cc1,81.1
14,CCOCc1cnc2n1CCN(C(=O)c1ccccc1)C2C (stereo not drawn),57.5
15,COc1ccccc1-c1ncc(CN2CCC3(CCNCC3)CC2)cn1,25
16,c1ccc2oc(CN3CCCC3Cn3cncn3)nc2c1 (stereo not drawn),-4.94
17,CN1C[C@H](O)[C@]2(CCN(C(=O)COc3ccccc3)C2)S1(=O)=O,9.36
18,Cc1nn(C)c(C)c1C1CCCN1Cc1nnc(C2CC2)n1C (stereo not drawn),50.5
19,Cc1noc(C)c1CN1CC2(CCN(Cc3c[nH]cn3)CC2)CC1=O,-27.6
20,CC(C)N1CCOCC2(CCCN(C(=O)c3cncn3C)C2)C1 (stereo not drawn),76.3
